CHT inh: inhibitors of human choline transporter CHT. High affinity choline transporter 1 (Homo sapiens), Q9GZV3. B-score at 10 µM. CHT-expressing cells, membrane potential dye, choline response; hits give low values. 310,000 tested, 0.86% active;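 active = B-score over 3 SD under the library average, and starting fluorescence ratio not unusually high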;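 note: choline stimulus applied at its EC90 after an EC20 pre-addition; B-score computed on integrated fluorescence ratio after choline addition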
Target sequence (Q9GZV3 whole entry, looked up): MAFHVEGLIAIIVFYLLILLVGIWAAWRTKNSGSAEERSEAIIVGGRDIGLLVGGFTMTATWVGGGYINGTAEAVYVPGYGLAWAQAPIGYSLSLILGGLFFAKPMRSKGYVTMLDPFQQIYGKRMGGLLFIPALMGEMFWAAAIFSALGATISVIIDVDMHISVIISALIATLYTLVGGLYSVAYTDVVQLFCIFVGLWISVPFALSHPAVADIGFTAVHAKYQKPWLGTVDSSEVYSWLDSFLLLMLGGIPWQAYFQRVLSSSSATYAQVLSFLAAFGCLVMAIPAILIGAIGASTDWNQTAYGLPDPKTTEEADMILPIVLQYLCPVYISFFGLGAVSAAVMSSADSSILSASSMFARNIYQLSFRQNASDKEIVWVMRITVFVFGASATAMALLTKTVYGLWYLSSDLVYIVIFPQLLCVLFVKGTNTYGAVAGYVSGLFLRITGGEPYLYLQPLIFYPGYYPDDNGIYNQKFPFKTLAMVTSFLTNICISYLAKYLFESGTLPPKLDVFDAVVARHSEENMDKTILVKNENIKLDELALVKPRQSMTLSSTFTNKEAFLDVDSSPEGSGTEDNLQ
TMEM16A act: TMEM16A chloride channel activators or potentiators, primary screen, cell-based, HTS. AID 623877, 2012. B-score at 10 µM. 340,000 tested, 0.3% active. HEK293 TMEM16A/YFP-H148Q/I152L, iodide quench fluorescence; hits give low values;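 active = fluorescence-ratio B-score plate-corrected deviation score at least 3 library SD below zero, with starting fluorescence score within 5 deviations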;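 note: channel opened by trigger with iodide after compound preincubation; score built on the fluorescence ratio of max minus min over baseline; more negative score means more quench and so TMEM16A activation or potentiation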
TMEM16A inh: TMEM16A chloride channel inhibitors, primary screen, cell-based, HTS; HEK293 TMEM16A/YFP iodide influx fluorescence, ionomycin; normalized B-score (activity score, 25-100; higher = stronger inhibition) at 10 µM; 310,000 tested, 1.2% active;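 active = ratio plate-corrected score three or more library SD toward inhibition, starting fluorescence score within five deviations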;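 note: score derived from kinetic fluorescence span divided by baseline fluorescence per well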
CHT allo act: CHT positive allosteric modulators, primary screen, cell-based, membrane potential dye, choline EC20 | 310,000 tested, 0.49% active | AID 488977, 2010 | B-score at 10 µM | CHT-expressing cells; hits give high values; LV-AA mutant CHT in HEK293 cells | High affinity choline transporter 1 (Homo sapiens), Q9GZV3;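 active = initial fluorescence not abnormally high and integrated response B-score, plate-corrected, over 3 SD above library mean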
Numbers stand for hits; n = inactive; x = no result shown. In the library only some 2.4% were active in any assay of this set; here they are far more common.

SMILES	CHT inh	TMEM16A act	TMEM16A inh	CHT allo act
COc1ccc(C(=O)CCC(=O)N2CCN(c3cc(C)ccc3C)CC2)cc1	n	-5.8	n	n
COc1ccccc1C(=O)N1CCN(Cc2ccc3c(c2)OCO3)CC1	n	-14	n	n
CC(OC(=O)CCN1C(=O)C2CC=CCC2C1=O)C(=O)Nc1cccc(Cl)c1 (stereo not given)	n	n	n	n
CCOC(=O)c1ccc2c(c1)N(CC#N)C(=O)C(C)(C)O2	n	n	25	n
COC(=O)C1=CN(Cc2ccc(C)cc2)C=C(C(=O)OC)C1c1ccc(F)c(F)c1	n	n	n	n
COCCn1c(-c2cccs2)csc1=Nc1cccnc1	n	n	n	n
CCOC(=O)Nc1cccc(OCC(=O)Nc2ccccc2OCC)c1	n	n	n	n
CCOc1ccccc1NC(=O)CSc1nc2nc(-c3cccs3)cc(C(F)(F)F)c2c(=O)[nH]1	n	n	100	n
O=C(c1ccccc1Br)N1CCN(Cc2ccc3c(c2)OCO3)CC1	n	n	n	n
CCCC(c1nnnn1Cc1cccs1)N1CCN(C2CCCC2)CC1 (stereo not given)	n	n	n	6.3
COc1cc(CC(=O)OCC(=O)Nc2sccc2C(N)=O)cc(OC)c1OC	n	n	100	n
O=C(COc1ccccc1)NCC(=O)N/N=C/c1cccs1	n	n	n	n
C(C#CCCCCCCCCC[n+]1ccccc1)#CCCCCCCCCC[n+]1ccccc1	n	n	n	7.65
CCc1ccccc1OCc1nnc(N)s1	n	n	25	n
Cc1ccc2nc(N/C(=N/S(=O)(=O)c3ccc(F)cc3F)c3ccccc3)sc2c1	n	n	n	n
CC(NCC(=O)Nc1cc(S(=O)(=O)N2CCCCCC2)ccc1Cl)c1ccccc1 (stereo not given)	n	n	100	n
COc1ccc(C)cc1Nc1n[n+](-c2ccccc2)c(-c2c(OC)ccc3ccccc23)s1	n	n	100	n
Cc1cccc(NC(=S)NCC(C)CSc2ccc(Cl)cc2)c1 (stereo not given)	n	n	25	n
CCOC(=O)C1CCN(C(=O)c2ccc3c(c2)NC(=O)/C(=C\c2cccc(C)c2)S3)CC1	n	n	n	n
COc1ccc(C2=CC(=O)C[C@H](c3ccc(F)cc3)C2)cc1F	x	-6.6	x	x
Cc1cccc(S(=O)(=O)NNC(=O)Cc2cccn2C)c1	n	n	25	n
Cn1c(=O)[nH]c(=O)c2c1nc(N1CCCC1)n2CCCSc1nnnn1-c1ccccc1	n	n	n	n
COc1ccc(O[C@H]2C=C[C@@H](c3ccccc3)O[C@@H]2COC(=O)CC/C(C)=N/OC[C@@H](O)COCc2ccco2)cc1	n	x	25	n
CN(CC1CCCO1)S(=O)(=O)c1ccc(C(=O)Nc2nc(-c3ccccn3)cs2)cc1 (stereo not given)	n	n	25	n
COc1ccc(-c2[nH]n(-c3ccc([N+](=O)[O-])cc3)c(=O)c2C=NCCN2CCNCC2)cc1	n	x	n	9.3
SMILES	CHT inh	TMEM16A act	TMEM16A inh	CHT allo act
O=C1CCCc2c1cc(C(=O)NC1CCSC1=O)c(=O)n2-c1ccccc1 (stereo not given)	n	n	n	n
CC1(C(=O)CSc2nc3ccccc3s2)CCC(=O)O1 (stereo not given)	n	n	100	n
O=C(c1ccco1)C(O)c1ccco1 (stereo not given)	n	n	n	n
CCOC(=O)c1cc([N+](=O)[O-])sc1NC(=O)c1ccc(S(=O)(=O)N2CC3(C)CC2CC(C)(C)C3)cc1 (stereo not given)	n	-25.6	n	n
COc1cccc(C(C(=O)NC2CCCCC2)N(C(=O)c2csnn2)C2CC2)c1 (stereo not given)	n	n	n	n
NNC(=O)c1cc2c(N3CCC(Cc4ccccc4)CC3)ncnc2s1	n	n	100	n
Cc1ccc(C)c(S(=O)(=O)Nc2ccc(C(=O)NCC(c3ccco3)N3CCCCC3)cc2)c1 (stereo not given)	n	n	n	n
CC(=O)N1CCc2cc(S(=O)(=O)Nc3cccc(C(F)(F)F)c3)ccc21	n	n	25	n
CCn1cnc2sc(C(=O)N3CCN(Cc4ccc5c(c4)OCO5)CC3)c(C)c2c1=O	n	x	25	n
CC(c1ccccc1)N1C(=O)c2ccc(C(=O)Nc3ccc(Br)cc3C(=O)O)cc2C1=O (stereo not given)	n	n	100	n
Cc1ccc(NC(=O)CCc2c(C)nn(-c3ccc(N4CCCCC4)nn3)c2C)cc1	n	n	n	n
O=C(/C=C/c1ccc(O)c(O)c1)OC(Cc1ccc(O)c(O)c1)C(=O)O (stereo not given)	n	n	n	n
CCCCOC(=O)Nc1ccccc1C(=O)OC	n	-13	n	n
O=C(Cc1ccc(Br)c2ccccc12)N/N=C/c1ccccn1	n	n	25	n
CCCN(CCC)S(=O)(=O)c1ccc(C(=O)Nc2nnc(-c3cc(OC)cc(OC)c3)o2)cc1	n	n	100	n
O=C(CSc1nc2ncc(Cl)cc2[nH]1)Nc1ccccc1-c1ccccc1	n	n	100	n
CCOC(=O)C1=C(C)N=c2s/c(=C/c3cccc([N+](=O)[O-])c3O)c(=O)n2C1c1ccccc1 (stereo not given)	-8	n	100	n
CC(C)Cc1csc(NC(=O)c2ccccc2Cl)c1C(=O)O	n	n	n	n
Cc1ccc(S(=O)(=O)N(CC(=O)NCCC2=CCCCC2)Cc2ccccc2F)cc1	n	n	25	n
CC1CCc2c(sc3ncnc(SCC(=O)Nc4ccc(C(=O)O)cc4)c23)C1 (stereo not given)	n	n	n	n
N#Cc1ccccc1NC(=O)CN1C(=O)NC(Cc2c[nH]c3ccccc23)C1=O (stereo not given)	x	n	x	x
O=C(C[C@@H]1C/C=C\C[C@H](NC(=O)OCC2c3ccccc3-c3ccccc32)C(=O)O[C@H](c2ccccc2)CNC1=O)NCCO	x	n	x	x
CCCN(CCC)S(=O)(=O)c1ccc(C(=O)Nc2nnc(-c3cccc(OC)c3)o2)cc1	n	n	25	n
O=c1nc(SCc2cccc(C(F)(F)F)c2)nc2ccccn12	n	n	n	n
CN(C)CCN(C)Cc1c2ccccc2c(CN(C)CCN(C)C)c2ccccc12	n	-5.5	n	n
SMILES	CHT inh	TMEM16A act	TMEM16A inh	CHT allo act
C=CCSC1=C(C#N)C2(CCCCC2)C(C#N)C(=O)N1 (stereo not given)	n	n	n	n
CN(C)S(=O)(=O)c1cccc(C(=O)NC2CCCc3ccccc32)c1 (stereo not given)	n	n	n	n
CCC(C(=O)OCC(=O)Nc1cc(Cl)cc(Cl)c1)c1ccccc1 (stereo not given)	n	n	100	n
COc1ccc(C(CNC(=O)c2ccc(N3CCCC3=O)cc2)N(C)C)cc1 (stereo not given)	n	n	25	n
O=C(Cc1ccc(Cl)cc1Cl)Nc1cccc(S(=O)(=O)Nc2ccccc2F)c1	n	n	n	n
Clc1ccc(CN2CCN(c3ncnc4scc(-c5cccs5)c34)CC2)cc1	n	n	25	n
CCc1ccc2c(c1)cc(CN(C(=S)Nc1cccc(C)c1)C1CC1)c1nnnn12	n	n	n	n
CN(CC1CCCO1)S(=O)(=O)c1ccc(C(=O)Nc2ccccc2F)cc1 (stereo not given)	n	n	n	n
Cc1cc(NC(=O)c2ccc(S(=O)(=O)N3CCCC3)cc2)nc2c1c(=O)oc1ccccc12	x	-13.5	x	x
CC1Sc2ccc(S(=O)(=O)CCC(=O)NCc3ccccc3)cc2NC1=O (stereo not given)	n	n	n	n

Bioassay records (PubChem)
